Assay outcomes as filed in PubChem BioAssay.
IL1B secr inh – inflammasome signaling inhibition, IL-1 beta readout. AID 743279. 360,000 compounds, 4.7% hits. THP-1 LPS/ATP IL-1B secretion, AlphaLISA, 16 h; active compounds read low. activity change, % at 57.5 µM; in the data active = activity change below about -50%; inconclusive = mostly about -30% to -49%; also: % is scaled to controls: 0 for no effect and ±100 for the full control effect
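Secreted IL-1B measured by AlphaLISA bead assay after 16 h compound exposure of THP-1 cells; compounds (final up to 57.5 uM) added 1 h before LPS (250 ng/mL) and ATP (1.25 mM) stimulation; lower signal means less secretion.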
HepG2 tox – counter-screen for TGF-b inhibitors: cytotoxicity in HepG2 cells; 410,000 compounds, 0.76% hits; Potency, µM (titrated, usually from 46.1 µM), without a hit: at the top dose activity change, negative = cytotoxicity, usual class: cytotoxic; HepG2 CAGA-GFP viability, ATP luminescence, 18 h; also: potency is read from the fitted curve at half-maximal effect
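HepG2 CAGA-GFP cells (1000/well, DMEM with 1% FBS) received compound, then TGF-beta at 500 pg/mL final, and were incubated 18 hours at 37 degrees C. Viability was read by CellTiter-Glo luminescence. Media-only wells were set as complete cell-killing and DMSO as no toxicity.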
TGFb inhibitor – blocks TGF-b signaling; HepG2 CAGA-GFP TGF-b/SMAD3 reporter, GFP fluorescence, 18 h; TGF-beta stimulated, 500 pg/mL final; Potency, µM (top dose mostly 46.1 µM), inactives show at the highest dose activity, negative = inhibition, most hits filed as inhibitors; 410,000 compounds, 1.2% hits; AID 588855; also: potency is read from the fitted curve at half-maximal effect; % is scaled to controls: 0 for no effect and ±100 for the full control effect; nearly all actives have a fitted effect of over 65% in size
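HEPG2 CAGA-GFP, 1000 cells/well; 2 h settle, 37 C; cpd via pin tool; TGF-b 500 pg/mL final; 18 h, 37 C; GFP imaging ex488/em500-530; %Activity normalised to -TGF-b and +DMSO controls; CRC fit, curve class.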
TDP1 cell noCPT – qHTS for Inhibitors of human tyrosyl-DNA phosphodiesterase 1 (TDP1): qHTS in cells in absence of CPT; 420,000 compounds, 15% hits; Potency, µM (titrated, usually from 46.2 µM), without a hit: at the top dose activity change, negative = growth inhibition, hits mostly inhibitors; AID 686978, 2013; DT40 Tdp1-/- hTDP1 cells, no CPT, ATP luminescence, 48 h; also: potency is read from the fitted curve at half-maximal effect; % is scaled to controls: 0 for no effect and ±100 for the full control effect; nearly all actives have a fitted effect of over 55% in size
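A cellular qHTS used chicken DT40 cells lacking endogenous Tdp1 but carrying stably transfected human TDP1. Compounds were applied without camptothecin, and cell growth kinetics were judged by ATP-dependent luminescence after ≥48 hr.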
TDP1 cell CPT – DT40-hTDP1 cell growth loss with CPT. chicken DT40 Tdp1-/-;hTDP1 cells + 20 nM CPT, ATP luminescence, 48 h. Potency, µM (top dose mostly 46.2 µM), without a hit: top-dose activity change, negative = growth inhibition, actives largely listed as inhibitors. 420,000 compounds, 12% hits. AID 686979; also: potency is read from the fitted curve at half-maximal effect; % is scaled to controls: 0 for no effect and ±100 for the full control effect; nearly all actives have a fitted effect of over 55% in size
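Cell growth measured by CellTiter-Glo luminescence after a minimum 48 h, 37 C compound exposure with 20 nM CPT in Tdp1-knockout DT40 cells stably expressing hTDP1, seeded 400/well; qHTS titration format.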
S-ASM inh – human S-ASM enzyme inhibition. 340,000 compounds, 0.006% hits. P17405. placental ASM, HMU-PC fluorogenic substrate, 60 min. Potency, µM (series often up to 57.5 µM), inactives show at the top dose activity change, negative = inhibition, usual class: inhibitors. AID 504937; also: potency is read from the fitted curve at half-maximal effect
Target sequence (P17405 47-631 limits assumed): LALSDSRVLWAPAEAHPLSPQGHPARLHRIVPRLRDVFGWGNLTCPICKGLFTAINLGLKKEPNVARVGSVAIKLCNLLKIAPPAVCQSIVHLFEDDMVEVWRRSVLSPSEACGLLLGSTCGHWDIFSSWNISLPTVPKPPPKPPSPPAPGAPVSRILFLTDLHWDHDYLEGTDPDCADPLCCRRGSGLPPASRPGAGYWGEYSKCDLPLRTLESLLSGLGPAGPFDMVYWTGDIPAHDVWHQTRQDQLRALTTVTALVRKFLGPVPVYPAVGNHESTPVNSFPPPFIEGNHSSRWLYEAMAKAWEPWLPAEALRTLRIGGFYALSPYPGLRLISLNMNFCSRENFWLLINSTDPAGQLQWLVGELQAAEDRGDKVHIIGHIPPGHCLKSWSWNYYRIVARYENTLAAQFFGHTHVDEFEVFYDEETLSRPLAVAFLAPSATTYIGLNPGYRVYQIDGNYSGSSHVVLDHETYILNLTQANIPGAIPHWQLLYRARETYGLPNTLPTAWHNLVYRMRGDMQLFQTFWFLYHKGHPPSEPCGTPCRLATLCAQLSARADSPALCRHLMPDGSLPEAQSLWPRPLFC
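HMU-PC0 cleavage (9 uM final) by human placental ASM, 60 min at 37 °C following 10 min compound exposure at RT; stopped at pH 10, fluorescence Ex 386/Em 447 nm.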
* hit, by the source's call; i = inactive; ? = inconclusive; nt = no result given. Most compounds without a hit are left out; they make up all but 19% or so of the library. Unless noted, calls follow the shape of the dose curve; as a rule, active = well fitted curve in the direction sought with a large enough effect; inconclusive = small, poorly fitted or top-dose-only effect, or another doubt; inactive = no such curve, though single readings can be large; an effect the other way counts as inactive or inconclusive.

SMILES	IL1B secr inh	HepG2 tox	TGFb inhibitor	TDP1 cell noCPT	TDP1 cell CPT	S-ASM inh
CCOc1ccc(OCCC(=O)OCC(=O)N(CC)c2c(N)n(Cc3ccccc3)c(=O)[nH]c2=O)cc1	-1.3	2.3%	6.0%	?	?	-2.1%
Nc1cc(=O)[nH]c(SCc2ccccc2)n1	5.8	-21.2%	-2.2%	4.0%	18.8%	nt
CCS(=O)(=O)N1CCC(C(=O)Nc2cc(Cl)ccc2O)CC1	-0.9	0.3%	25.1%	?	2.1%	-2.3%
CCN1CCN(C(=O)c2cnn(-c3ncc4c(n3)-c3ccccc3CCC4)c2COC)CC1	nt	nt	nt	-23.4%	-10.3%	nt
CCCCNC(=O)c1cc(-c2ccc(F)cc2)on1	41.5	-11.7%	5.5%	?	13µM*	4.0%
CCc1noc(C)c1C(=O)OC(C)C(=O)Nc1ccc2c(c1)OCO2 (configuration not stated)	8.0	-14.6%	-3.1%	-6.5%	-13.1%	4.7%
COc1cc(NC(=O)C/C(C)=N/NC(=O)c2ccccn2)c(OC)cc1Cl	-59.3*	-22.3%	-22.3%	-3.6%	5.1%	4.8%
Cc1c(NC(=O)Nc2ccc([N+](=O)[O-])cc2)c(=O)n(-c2ccccc2)n1C	30.2	0.6%	-6.1%	20.6µM*	?	1.5%
O=[N+]([O-])c1ccc2c(c1)CO[C@@]21O[C@H](CCO)C[C@H](O)[C@H]1O	11.2	-27.8%	-1.9%	?	-3.9%	nt
Cc1ccc(NC(=O)COC(=O)CCc2c(C)nc3ncnn3c2C)cc1	6.1	7.9%	22.4%	4.1%	23.6%	-4.0%
CCOC(=O)c1c(NC(=O)COC(=O)c2cccnc2OCC)sc(C(=O)N(CC)CC)c1C	-60.1*	0.2%	0.0%	18.4µM*	?	-5.1%
Cc1ccc(C(C(=O)NC2CCCC2)N(C(=O)Cc2cccs2)c2ccc3c(c2)OCCO3)cc1 (configuration not stated)	-58.4*	-0.6%	-14.3%	?	?	2.3%
CC1Cc2cc(S(=O)(=O)N3CCC(C(=O)N4CCCCC4)CC3)ccc2N1C(=O)C1CC1 (configuration not stated)	1.2	-6.8%	-1.3%	-17.1%	?	-0.4%
COC(=O)c1ccc2nc(C)cc(Nc3ccccc3C)c2c1	16.1	-22.7%	-10.8%	?	?	13.9%
O=C(CNc1cccc(C(F)(F)F)c1)N/N=C/c1cn(-c2ccccc2)nc1-c1ccccc1	?	-33.1%	-15.2%	?	16.4µM*	-1.9%
CC1CCCCC12NC(=O)N(CC(=O)Nc1ccc(OC(F)F)cc1)C2=O (configuration not stated)	0.0	-2.0%	-0.5%	?	?	1.7%
CCCCCCn1c(SCCC)nc2c1c(=O)[nH]c(=O)n2C	17.3	-27.8%	-6.3%	10.3µM*	-22.8%	-1.9%
CCOP(=O)(c1ccccc1)c1nc(-c2ccccc2C)oc1NCc1ccccc1 (configuration not stated)	15.2	5.1%	-6.7%	23.1µM*	?	-7.1%
CN1OC[C@@H]2C(=O)N3CCc4c([nH]c5ccccc45)[C@@H]3C[C@@H]21	31.9	-2.5%	-0.8%	-23.3%	-22.6%	nt
CCC(=O)c1ccc(OCC(=O)Nc2cccc(S(=O)(=O)N3CCCCCC3)c2)cc1	3.7	-28.6%	-29.5%	5.17µM*	7.31µM*	-9.4%
COc1ccccc1NC(=O)c1cccc(N2C(=O)C3C4C=CC(C4)C3C2=O)c1 (configuration not stated)	49.4	-7.5%	-4.9%	1.9%	-16.1%	4.0%
COc1cc(Nc2cccc(-c3ccccc3)n2)cc(OC)c1OC	19.7	-28.2%	58.1%	?	18.4µM*	nt
CC1(C(=O)Nc2cccc3cccnc23)CCN1Cc1cccc2c1OCO2 (configuration not stated)	-22.8	-48.6%	?	14.6µM*	?	nt
Cc1cccc(Cn2c(NC3CCCC3)nc3c2c(=O)[nH]c(=O)n3C)c1	-14.3	-18.1%	-3.5%	23.1µM*	?	nt
COc1cccc(NC(=O)N(Cc2c[nH]c3ccccc23)C2CCCCCC2)c1	nt	-54.4%	?	9.2µM*	11.6µM*	nt
SMILES	IL1B secr inh	HepG2 tox	TGFb inhibitor	TDP1 cell noCPT	TDP1 cell CPT	S-ASM inh
C=C(C)COc1ccc(-c2[nH]ncc2-c2ccccc2OC)c(O)c1	-59.9*	17.8µM*	?	25.9µM*	25.9µM*	-16.0%
CC1Oc2ccccc2N(CC(=O)Nc2ccc(F)cc2)C1=O (configuration not stated)	-7.6	-9.5%	-14.0%	-22.0%	?	2.2%
CC(C)Oc1ccc(C(=O)OC(C)C(=O)Nc2nc(-c3cccc([N+](=O)[O-])c3)cs2)cc1 (configuration not stated)	-2.5	-2.8%	5.8%	25.9µM*	16.4µM*	-5.0%
COc1ccc(N2CCN(C(c3ccc4ncccc4c3)c3nnnn3C(C)(C)C)CC2)cc1 (configuration not stated)	-3.8	-13.2%	-10.8%	-5.9%	-5.0%	-2.5%
CCCNS(=O)(=O)c1ccc(OCC(=O)Nc2ccc3c(c2)OCO3)cc1	-28.4	6.5%	-7.7%	-1.9%	-1.4%	-3.3%
COc1ccc(C(=O)C2CCCN(C3Cc4ccccc4C3)C2)c(OC)c1 (configuration not stated)	0.0	-21.6%	9.0%	10.3µM*	20.6µM*	1.9%
CCOC(=O)Cn1c2c(c(=N)c3ccccc31)CCC2	16.5	1.6%	?	-17.9%	-10.0%	-0.8%
N=c1oc2cc(O)ccc2cc1C(=O)Nc1ccc(F)cc1	-55.6*	0.0%	0.0%	?	?	i
CCN(CC(=O)Nc1ccccc1OC)C(=O)COc1ccc(C#N)cc1	0.0	-46.1%	13.9%	2.7%	1.9%	nt
CCN(CC(=O)NCc1ccc(Cl)cc1)C(=O)c1cccc(S(=O)(=O)Nc2ccc(OC)cc2)c1	-7.7	-17.7%	0.0%	10.3µM*	?	-5.7%
O=C(COc1ccccc1-c1nc(-c2ccccc2)no1)Nc1cccc([N+](=O)[O-])c1	nt	-2.8%	1.2%	?	2.59µM*	nt
O=C(Nc1nccs1)c1ccc2sc([C@H]3C[C@H](O)[C@@H](CO)O3)nc2c1	3.9	-4.0%	-5.8%	?	-27.5%	nt
O=C(CCCCC(=O)NCCCc1ccccc1)NCCCc1ccccc1	2.4	5.5%	-17.7%	?	3.7%	5.1%
O=C(NCCC(=O)N(Cc1ccco1)Cc1cccs1)c1ccccc1Cl	-14.4	-16.7%	-6.1%	?	?	-1.0%
O=[N+]([O-])c1ccc2c(c1)C=C/C2=C\c1ccccc1	nt	25.9%	16.7%	-10.9%	-19.4%	nt
